Reference: PubChem BioAssay (NCATS)
Where “and” joins values, the source holds several entries; their conditions need not be identical. Equal values may be shown once. Results filed as inconclusive are left out. Calls of active or inactive are those of the source. Unless noted, calls come from the whole dose curve; as a rule, active = well fitted curve in the direction sought with a large enough effect; inconclusive = small, poorly fitted or top-dose-only effect, or another doubt; inactive = no such curve, though single readings can be large; an effect the other way counts as inactive or inconclusive.

What was measured:
[1] = qHTS assay for small molecule antagonists of retinoid X receptor alpha signaling (AID 588546); settings: HEK293T RXRa-UAS-bla, beta-lactamase ratio, antagonist mode; measured here: W530 green channel, cytotoxicity proxy;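 note: cells stimulated with 9-cis-retinoic acid as agonist; % is set by controls: 0 for no effect and ±100 for the full control effect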
Outline: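 Beta-lactamase reporter inhibition, read as CCF4 fluorescence ratio (ex 405, em 460/530 nm) after 2 h at RT. HEK293T UAS-bla cells, 2500/well, were stimulated with 9-cis-RA at 500 or 100 nM final alongside test compound for 18 h at 37 C.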

[2] = molecular target: Thyroid hormone receptor beta (Homo sapiens) (UniProt P10828); assay: qHTS assay for small molecule antagonists of thyroid hormone receptor beta signaling (AID 588547; active = well fitted inhibition curve with a large enough effect in the signal ratio, with a control signal flat, not every such curve was filed as active; the % refers to the signal ratio;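 note: cells stimulated with 0.4 nM T3 agonist during compound exposure; % is set by controls: 0 for no effect and ±100 for the full control effect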); settings: TR-UAS-bla HEK293, beta-lactamase ratio, antagonist mode, 18 h
Outline: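 TR-UAS-bla GripTite HEK293 cells in 2% charcoal/dextran FBS medium; compounds 0.59 nM to 92 uM with T3 at 0.4nM final, 18 h at 37 C. Beta-lactamase read by CCF4 fluorescence (460/530 nm); Hill fits gave IC50 and efficacy.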

[3] = qHTS assay for small molecule activators of the p53 signaling pathway (AID 651743; active = well fitted activation curve with a large enough effect in the signal ratio, not every such curve was filed as active; the % refers to the signal ratio; note: % of control where 0% means no effect); settings: HCT-116 p53RE-bla, beta-lactamase FRET ratio, 16 h; activation: stronger effect = higher value
Outline: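 Reporter: beta-lactamase driven by p53 response elements, stably integrated in HCT-116 cells. Cells seeded at 4,000/well, 5 h preincubation, compound (DMSO) 16 h at 37 C; B/G FRET substrate 2 h RT; fluorescence intensity read.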

[4] = molecular target: Peroxisome proliferator-activated receptor alpha (Homo sapiens) (UniProt Q07869); assay: qHTS assay for small molecule agonists of the peroxisome proliferator-activated receptor alpha (PPARalpha) signaling pathway (AID 651778); settings: PathHunter PPARalpha complementation, chemiluminescence, 6 h; stronger effect = higher value; note: % of control where 0% means no effect
Outline: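 Enzyme-fragment complementation assay in which ligand-bound PPARalpha translocates and forms an active enzyme that generates chemiluminescence. Cells were plated overnight, exposed to compound for 6 hr at 37 C, and then given detection reagent for 60 min at room temperature.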

[5] = qHTS for differential inhibitors of proliferation of Plasmodium falciparum line 3D7 (AID 1876); note: potency is the fitted concentration of half-maximal effect; settings: P. falciparum 3D7 proliferation inhibition; series mostly up to 28.7 µM
[6] = Validation screen for small molecules that induce DNA re-replication in MCF 10A normal breast cells (AID 463097); settings: MCF 10A cells, DNA re-replication phenotype imaging; series mostly up to 46.1 µM; note: 0% is about no effect; nearly all actives have a fitted effect of over 60% in size
Outline: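 Image-based qHTS: normal breast cells are incubated with compound for 48 hr, stained with Hoechst, and scanned for total nuclear fluorescence. Compounds raising the fraction of nuclei with elevated DNA content count as re-replication inducers.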

[7] = Cell Viability - SK-N-SH (AID 435; calls by dose curve;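 note: potency is the fitted concentration of half-maximal effect; compound exposure lasted 40 h at 37 °C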); settings: SK-N-SH neuroblastoma cell viability qHTS
Outline: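 Luminescent ATP signal served as the viability read-out after 40 hours of compound treatment of human neuroblastoma SK-N-SH cells. Concentration-response data, scaled between DMSO and 100 uM tamoxifen, gave AC50 values by standard Hill modeling.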

[8] = molecular target: Endonuclease 4 (Escherichia coli (strain K12)) (UniProt P0A6C1); assay: Counterscreen for APE1 Inhibitors: qHTS Validation Assay for Inhibitors of Endonuclease IV (AID 1708); note: % is set by controls: 0 for no effect and ±100 for the full control effect; settings: E. coli endonuclease IV, DNA cleavage fluorescence; series mostly up to 57.1 µM
Outline: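 Read-out: fluorescence rise (ex 525/em 598 nm) from incision of a TAMRA/BHQ-2 double-stranded THF abasic-site substrate (50 nM), measured kinetically; third-minus-first read difference gave reaction progress. Enzyme 2 nM.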

[9] = molecular target: ATP-dependent 6-phosphofructokinase (Trypanosoma brucei brucei) (UniProt O15648); assay: qHTS Assay to Find Inhibitors of T. brucei phosphofructokinase: hit validation (AID 492961);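 note: luminescence reports ADP formed as PFK phosphorylates fructose-6-phosphate with ATP; % is set by controls: 0 for no effect and ±100 for the full control effect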; settings: T. brucei PFK, ADP-Glo luminescence; series mostly up to 51.4 µM
Outline: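 Compounds titrated; %activity normalized to 0x and 1x enzyme controls, curve-fitted. Readout: ADP-Glo luminescence after 45 min room-temperature reaction of 1.25 nM PFK, 0.1 mM ATP, 0.5 mM F6P, pH 8.0.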

[10] = molecular target: Luciferin 4-monooxygenase (Photinus pyralis) (UniProt P08659); assay: Biochemical firefly luciferase enzyme assay for NPC (AID 624030);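 note: purified P. pyralis luciferase at 10 nM with luciferin and ATP substrate; 0% = DMSO and -100% = full luciferase inhibition by PTC124 control; nearly all actives have a fitted effect of over 70% in size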; settings: purified P. pyralis luciferase, luminescence, 5 min; series mostly up to 58.6 µM
Outline: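 Purified P. pyralis luciferase at 10 nM in 50 mM Tris Acetate (final), luminescence read within 5 minutes of enzyme addition to compounds. Activity normalised to PTC124 versus DMSO; concentration-response curves classed by r2, magnitude and activity.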

[11] = S16 Schwann cell viability assay (CellTiter-Glo assay) (AID 624031); settings: S16 rat Schwann cells viability, 24 h; series mostly up to 57.5 µM;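 note: native untransfected S16 rat Schwann cells; cellular ATP luminescence as a viability measure; plate controls were DMSO-treated cells for no effect and cell-free wells for full effect; nearly all actives have a fitted effect of over 70% in size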
Outline: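 Rat S16 Schwann cells without reporter constructs received compound or DMSO for 24 h at 37 °C under 5% CO2. Cellular ATP was then quantified by CellTiter-Glo luminescence, with vehicle wells defined as 0% activity and cell-free wells as reference.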

[12] = S16 Schwann cell PMP22 intronic element firefly luciferase assay (AID 624032); settings: S16 rat Schwann cells, PMP22 element FLuc, 24 h; series mostly up to 57.5 µM;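 note: plate controls were DMSO for no effect and PTC124 positive control mean for full effect; nearly all actives have a fitted effect of over 30% in size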
Outline: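 Rat S16 Schwann cells stably carrying firefly luciferase driven by a PMP22 intronic element, in 10% FBS, treated 24 h at 37 C. ONE-Glo luminescence normalized to PTC124 control and DMSO (0%); curves classed by r2, magnitude and activity.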

[13] = molecular target: Nuclear receptor ROR-gamma (Homo sapiens) (UniProt P51449); assay: qHTS assay for small molecule antagonists of the retinoid-related orphan receptor gamma (ROR-gamma) signaling pathway (AID 651802); settings: ROR-gamma antagonist cell reporter assay; series mostly up to 92.2 µM; note: nearly all actives have a fitted effect of over 60% in size; note: potency is the fitted concentration of half-maximal effect
Outline: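 Doxycycline-induced reporter activity in engineered CHO cells (TET-inducible ROR, RORE-LUC) was measured by luminescence after 16hr compound exposure at 37C.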

[14] = test system: 3D7; assay: qHTS profiling for inhibitors of Plasmodium falciparum proliferation (AID 504749); note: nearly all actives have a fitted effect of over 60% in size; note: potency is the fitted concentration of half-maximal effect; settings: P. falciparum in erythrocytes, SYBR Green DNA, 72 h; series mostly up to 28.7 µM
Outline: (§1)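 SYBR Green fluorescence (ex 485 nm, em 535 nm) reports parasite DNA after 72 h compound exposure of infected red cells at 0.3% parasitemia, 2.5% hematocrit; signal normalized to 0.29 uM artemisinin and vehicle wells.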

[15] = test system: Dd2; assay: as above; settings: P. falciparum in erythrocytes, SYBR Green DNA, 72 h; series mostly up to 28.7 µM
Outline: as §1

[16] = test system: ECU; assay: as above; settings: P. falciparum in erythrocytes, SYBR Green DNA, 72 h; series mostly up to 28.7 µM
Outline: as §1

[17] = test system: FAB9; assay: as above; settings: P. falciparum in erythrocytes, SYBR Green DNA, 72 h; series mostly up to 28.7 µM
Outline: as §1

[18] = test system: PC15; assay: as above; settings: P. falciparum in erythrocytes, SYBR Green DNA, 72 h; series mostly up to 28.7 µM
Outline: as §1

[19] = test system: PC49; assay: as above; settings: P. falciparum in erythrocytes, SYBR Green DNA, 72 h; series mostly up to 28.7 µM
Outline: as §1

[20] = qHTS for differential inhibitors of proliferation of Plasmodium falciparum line GB4 (AID 1816); settings: Potency: Plasmodium falciparum GB4 proliferation inhibition; series mostly up to 28.7 µM;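 note: potency is the fitted concentration of half-maximal effect; parasite growth measured after 72 h incubation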

Chain of Peroxisome proliferator-activated receptor alpha (Homo sapiens) (Q07869 whole entry, looked up, the tested form may be a part): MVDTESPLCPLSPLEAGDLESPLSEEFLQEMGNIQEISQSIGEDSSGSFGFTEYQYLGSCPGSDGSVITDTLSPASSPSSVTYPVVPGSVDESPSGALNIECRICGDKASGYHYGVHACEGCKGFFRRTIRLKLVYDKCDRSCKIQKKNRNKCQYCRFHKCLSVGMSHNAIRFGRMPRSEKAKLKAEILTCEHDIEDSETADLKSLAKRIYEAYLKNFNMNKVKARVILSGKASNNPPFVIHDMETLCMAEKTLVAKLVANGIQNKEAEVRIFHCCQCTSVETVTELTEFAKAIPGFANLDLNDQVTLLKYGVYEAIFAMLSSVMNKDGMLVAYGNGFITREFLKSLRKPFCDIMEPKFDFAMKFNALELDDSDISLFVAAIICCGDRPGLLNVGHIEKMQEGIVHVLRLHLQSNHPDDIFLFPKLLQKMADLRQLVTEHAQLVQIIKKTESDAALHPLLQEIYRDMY
Chain of Thyroid hormone receptor beta (Homo sapiens) (P10828 whole entry, looked up): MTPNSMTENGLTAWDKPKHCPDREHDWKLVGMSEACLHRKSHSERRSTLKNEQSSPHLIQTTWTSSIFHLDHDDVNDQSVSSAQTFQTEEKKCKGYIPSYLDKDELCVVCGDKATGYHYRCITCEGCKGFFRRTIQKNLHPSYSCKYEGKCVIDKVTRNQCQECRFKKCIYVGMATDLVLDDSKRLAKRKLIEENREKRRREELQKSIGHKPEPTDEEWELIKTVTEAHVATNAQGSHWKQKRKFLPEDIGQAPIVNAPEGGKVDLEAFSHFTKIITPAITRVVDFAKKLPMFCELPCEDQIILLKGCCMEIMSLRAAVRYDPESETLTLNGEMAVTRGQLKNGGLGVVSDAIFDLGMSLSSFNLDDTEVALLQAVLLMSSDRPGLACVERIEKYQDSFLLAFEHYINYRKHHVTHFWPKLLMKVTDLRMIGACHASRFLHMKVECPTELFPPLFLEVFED
Chain of Luciferin 4-monooxygenase (Photinus pyralis) (P08659 whole entry, looked up): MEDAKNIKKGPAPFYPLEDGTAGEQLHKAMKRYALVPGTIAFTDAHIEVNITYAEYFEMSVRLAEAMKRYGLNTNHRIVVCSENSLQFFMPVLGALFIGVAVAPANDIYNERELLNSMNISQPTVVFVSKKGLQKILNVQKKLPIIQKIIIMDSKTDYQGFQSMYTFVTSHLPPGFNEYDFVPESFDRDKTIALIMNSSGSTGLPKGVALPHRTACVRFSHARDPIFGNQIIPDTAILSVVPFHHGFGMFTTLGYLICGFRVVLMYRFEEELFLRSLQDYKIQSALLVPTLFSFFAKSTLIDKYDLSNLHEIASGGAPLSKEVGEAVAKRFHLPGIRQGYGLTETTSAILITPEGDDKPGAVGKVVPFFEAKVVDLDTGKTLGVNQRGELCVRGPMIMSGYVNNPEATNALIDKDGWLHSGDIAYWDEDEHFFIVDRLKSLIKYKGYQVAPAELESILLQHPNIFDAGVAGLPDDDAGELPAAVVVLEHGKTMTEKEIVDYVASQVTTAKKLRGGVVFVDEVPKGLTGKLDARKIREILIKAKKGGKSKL
Chain of Nuclear receptor ROR-gamma (Homo sapiens) (P51449 whole entry, looked up): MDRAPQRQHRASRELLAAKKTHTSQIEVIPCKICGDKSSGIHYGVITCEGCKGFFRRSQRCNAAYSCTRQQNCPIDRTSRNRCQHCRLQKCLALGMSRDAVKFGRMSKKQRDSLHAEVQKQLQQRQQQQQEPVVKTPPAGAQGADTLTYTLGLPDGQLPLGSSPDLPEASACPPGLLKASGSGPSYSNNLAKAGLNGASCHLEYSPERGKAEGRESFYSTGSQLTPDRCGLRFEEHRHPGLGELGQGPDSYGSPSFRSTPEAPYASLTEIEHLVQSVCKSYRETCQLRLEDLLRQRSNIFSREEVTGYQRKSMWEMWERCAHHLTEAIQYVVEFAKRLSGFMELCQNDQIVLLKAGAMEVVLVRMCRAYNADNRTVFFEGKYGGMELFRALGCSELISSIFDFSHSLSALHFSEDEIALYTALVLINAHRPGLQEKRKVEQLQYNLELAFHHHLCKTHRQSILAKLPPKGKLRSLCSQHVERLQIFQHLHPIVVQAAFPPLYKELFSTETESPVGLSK
Chain of ATP-dependent 6-phosphofructokinase (Trypanosoma brucei brucei) (O15648 whole entry, looked up): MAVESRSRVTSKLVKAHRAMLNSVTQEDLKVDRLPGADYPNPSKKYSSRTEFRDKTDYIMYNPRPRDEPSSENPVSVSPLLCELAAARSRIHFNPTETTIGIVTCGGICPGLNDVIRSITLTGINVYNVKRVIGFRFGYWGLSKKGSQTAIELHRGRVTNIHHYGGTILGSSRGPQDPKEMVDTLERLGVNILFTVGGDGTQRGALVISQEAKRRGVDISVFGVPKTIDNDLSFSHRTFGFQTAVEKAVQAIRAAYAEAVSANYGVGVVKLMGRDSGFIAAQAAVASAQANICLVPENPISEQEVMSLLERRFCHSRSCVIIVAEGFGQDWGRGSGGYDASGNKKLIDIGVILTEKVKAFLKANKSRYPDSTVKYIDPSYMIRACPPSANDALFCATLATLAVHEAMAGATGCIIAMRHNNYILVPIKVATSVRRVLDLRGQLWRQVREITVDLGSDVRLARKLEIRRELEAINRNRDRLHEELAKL

ClC1=C(Cl)C2(Cl)C3C(Cl)C=CC3C1(Cl)C2(Cl)Cl (configuration not stated)
-16.9%: max response [1]
inactive: activity change % (negative = inhibition) [2] -18.9% | activation [3] 1.8% | max response [4] 4.41%

CN1CCC23CCCC[C@H]2C1Cc1ccc(O)cc13 (some centres not stated)
inactive: Potency [5] | Potency [6]

CCc1cccc(CC)c1N(COC)C(=O)CCl
inactive: Potency [7] > 92 µM | activity change % (negative = inhibition) [2] -17.8% and -7.56% | max response [4] -2.24% and -0.952%
18.2%: max response [1]

CCC(CO)NC(=O)[C@@H]1C=C2c3cccc4[nH]cc(c34)C[C@H]2N(C)C1 (some centres not stated)
inactive: Potency [6]
active: Potency [5] 14.1 µM

CC1Cc2cc3c(cc2C(c2ccc(N)cc2)=NN1)OCO3 (configuration not stated)
inactive: Potency [8] | Potency [6]

ClC1=C(Cl)C2(Cl)C3C4CC(C5OC45)C3C1(Cl)C2(Cl)Cl (configuration not stated)
active: Potency [13] 13.3 µM
inactive: Potency [7] > 92 µM | Potency [9] | activity change % (negative = inhibition) [2] -28.8% | Potency [10] | Potency [11] | Potency [12] | max response [4] 9.76% | Potency [14] | Potency [15] | Potency [16] | Potency [17] | Potency [18] | Potency [19]

C/C=C/c1ccc2c(c1)OCO2
-8.06%: max response [1]
inactive: Potency [7] > 92 µM | activation [3] -2.48% | max response [4] -6.18% | Potency [13]

CCN(CC)C(=O)N[C@@H]1C[C@@H]2c3cccc4[nH]cc(c34)C[C@H]2N(C)C1
inactive: Potency [6] | Potency [9] | Potency [10] | Potency [11] | Potency [12] | Potency [14] | Potency [16] | Potency [17] | Potency [18] | Potency [19]
active: Potency [20] 6.31 µM | Potency [5] 0.398 µM | Potency [15] 3.98 µM

CNC(=O)O/N=C/C(C)(C)SC
inactive: Potency [7] > 92 µM | activity change % (negative = inhibition) [2] -3.92% and 16.1% and 0.362% | activation [3] -1.27% and -5.37% and -5.16% | max response [4] 4.62% and -1.35% and -3.37% | Potency [13]
-9.38% and -5.02% and 4.99%: max response [1]

CC(C)c1c(CN(C)[C@@H](C)Cc2ccccc2)n(C)n(-c2ccccc2)c1=O
inactive: Potency [9] | Potency [10] | Potency [11] | Potency [12] | Potency [14] | Potency [15] | Potency [16] | Potency [17] | Potency [18] | Potency [19]

CN(C)C(=O)Oc1cc(OC(=O)N(C)C)cc([C@@H](O)CNC(C)(C)C)c1
inactive: Potency [9] | Potency [10] | Potency [11] | Potency [12] | Potency [14] | Potency [15] | Potency [16] | Potency [17] | Potency [18] | Potency [19]

C[N+]1(C)[C@@H]2CC[C@H]1CC(OC(=O)[C@@H](CO)c1ccccc1)C2 (some centres not stated)
inactive: Potency [9] | Potency [10] | Potency [11] | Potency [12] | Potency [14] | Potency [15] | Potency [16] | Potency [17] | Potency [18] | Potency [19]

CC[C@@]1(c2ccc(N)cc2)CCC(=O)NC1=O
inactive: Potency [9] | Potency [10] | Potency [11] | Potency [12] | Potency [14] | Potency [15] | Potency [16] | Potency [17] | Potency [18] | Potency [19]

C[C@@]12CCC(=O)C=C1C=C[C@H]1[C@H]3CC[C@](O)(CCC(=O)O)[C@]3(C)CC[C@@H]12
inactive: Potency [9] | Potency [10] | Potency [11] | Potency [12] | Potency [14] | Potency [15] | Potency [16] | Potency [17] | Potency [18] | Potency [19]

C[C@H](N)[C@@H](O)c1ccccc1
inactive: Potency [9] | Potency [10] | Potency [11] | Potency [12] | Potency [14] | Potency [15] | Potency [16] | Potency [17] | Potency [18] | Potency [19]

C[N+]1([O-])[C@@H]2CC(OC(=O)[C@@H](CO)c3ccccc3)C[C@@H]1[C@H]1O[C@H]12 (some centres not stated)
inactive: Potency [9] | Potency [10] | Potency [11] | Potency [12] | Potency [14] | Potency [15] | Potency [16] | Potency [17] | Potency [18] | Potency [19]

CC1=C2[C@@H]3OC(=O)[C@@H](C)[C@@H]3CC[C@]2(C)C=CC1=O
inactive: Potency [9] | Potency [10] | Potency [11] | Potency [12] | Potency [14] | Potency [15] | Potency [16] | Potency [17] | Potency [18] | Potency [19]
